For eleven compounds, Percent Effect results are on record in ChEMBL document CHEMBL3988442, “University of Dundee, Small-Polar-MMV Screening Library” (2021).

What all share (design): scale not given: direction of the effect not stated beside the values
For test [1], the target named is Protein translocase subunit SecA (Escherichia coli (strain K12)) (UniProt P10408). The experiment in a line: Assay to Identify E. coli SecA ATPase Inhibitors. The conditions noted are these: 30 µM. Type of test: functional.
Sequence of Protein translocase subunit SecA (Escherichia coli (strain K12)) (P10408 whole entry): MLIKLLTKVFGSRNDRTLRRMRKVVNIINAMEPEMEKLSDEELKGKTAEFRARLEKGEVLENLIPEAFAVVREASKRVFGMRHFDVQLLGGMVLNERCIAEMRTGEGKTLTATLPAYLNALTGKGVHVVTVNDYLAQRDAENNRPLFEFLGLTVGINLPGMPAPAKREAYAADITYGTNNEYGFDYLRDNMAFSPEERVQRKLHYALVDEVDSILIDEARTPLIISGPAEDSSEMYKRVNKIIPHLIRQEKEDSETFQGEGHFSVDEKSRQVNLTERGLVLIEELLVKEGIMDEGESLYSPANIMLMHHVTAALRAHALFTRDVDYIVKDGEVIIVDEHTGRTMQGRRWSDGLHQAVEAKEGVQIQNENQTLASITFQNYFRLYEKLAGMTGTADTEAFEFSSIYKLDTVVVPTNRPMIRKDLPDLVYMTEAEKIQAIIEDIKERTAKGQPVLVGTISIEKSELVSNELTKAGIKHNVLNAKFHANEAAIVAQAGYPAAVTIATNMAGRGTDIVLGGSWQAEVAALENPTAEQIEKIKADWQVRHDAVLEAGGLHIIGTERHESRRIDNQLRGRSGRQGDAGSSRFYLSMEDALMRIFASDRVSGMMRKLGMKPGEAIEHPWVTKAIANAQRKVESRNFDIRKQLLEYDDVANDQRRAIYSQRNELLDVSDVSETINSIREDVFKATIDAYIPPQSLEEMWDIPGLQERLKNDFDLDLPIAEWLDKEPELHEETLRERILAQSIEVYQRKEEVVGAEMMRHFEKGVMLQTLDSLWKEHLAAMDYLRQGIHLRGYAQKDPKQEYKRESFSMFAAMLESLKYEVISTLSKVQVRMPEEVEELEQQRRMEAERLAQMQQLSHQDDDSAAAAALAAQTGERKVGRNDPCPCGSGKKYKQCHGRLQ
Test [2] deals with T1, Ubiquitin-activating enzyme e1, putative (Leishmania donovani (strain BPK282A1)) (UniProt E9BSI1).
T1 sequence (whole entry): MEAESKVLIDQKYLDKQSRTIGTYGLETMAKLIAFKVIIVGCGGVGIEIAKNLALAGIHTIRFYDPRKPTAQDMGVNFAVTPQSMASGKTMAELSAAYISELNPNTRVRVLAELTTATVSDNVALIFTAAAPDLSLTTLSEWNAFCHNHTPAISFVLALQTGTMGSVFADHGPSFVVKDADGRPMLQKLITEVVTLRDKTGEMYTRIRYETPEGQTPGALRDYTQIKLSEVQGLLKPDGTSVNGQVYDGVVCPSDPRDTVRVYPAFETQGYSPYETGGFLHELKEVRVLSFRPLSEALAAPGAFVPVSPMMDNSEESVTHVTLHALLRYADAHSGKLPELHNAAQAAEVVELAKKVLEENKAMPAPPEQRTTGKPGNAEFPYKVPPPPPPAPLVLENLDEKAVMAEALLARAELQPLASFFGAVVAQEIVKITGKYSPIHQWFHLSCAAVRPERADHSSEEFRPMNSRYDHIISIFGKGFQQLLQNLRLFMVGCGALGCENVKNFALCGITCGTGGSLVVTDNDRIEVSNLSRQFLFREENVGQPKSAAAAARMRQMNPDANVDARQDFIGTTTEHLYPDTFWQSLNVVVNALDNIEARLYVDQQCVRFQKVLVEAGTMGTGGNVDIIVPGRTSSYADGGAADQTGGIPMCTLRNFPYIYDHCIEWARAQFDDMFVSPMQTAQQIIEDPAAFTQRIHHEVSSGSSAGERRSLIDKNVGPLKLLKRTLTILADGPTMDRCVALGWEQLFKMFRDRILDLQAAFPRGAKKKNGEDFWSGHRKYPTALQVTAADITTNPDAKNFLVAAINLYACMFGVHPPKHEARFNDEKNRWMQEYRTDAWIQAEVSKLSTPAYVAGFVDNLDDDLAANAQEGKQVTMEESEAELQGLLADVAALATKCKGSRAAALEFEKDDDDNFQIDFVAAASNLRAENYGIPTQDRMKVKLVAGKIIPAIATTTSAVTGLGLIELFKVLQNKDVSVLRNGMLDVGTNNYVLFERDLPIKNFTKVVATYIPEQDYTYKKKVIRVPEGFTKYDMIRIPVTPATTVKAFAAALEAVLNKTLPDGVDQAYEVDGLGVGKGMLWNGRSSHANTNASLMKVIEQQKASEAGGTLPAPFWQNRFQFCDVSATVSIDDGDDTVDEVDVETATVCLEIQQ
Briefly: Leishmania donovani Ubiquitin Activating Enzyme (LdE1). The settings on record: 30 µM. Type of test: functional.

The target in test [3] is AMP-activated protein kinase, AMPK (Homo sapiens) (UniProt P54646+O43741+P54619+Q9UGJ0+Q9Y478+Q13131+Q9UGI9). Briefly: AMP-dependent Kinase enzyme assay. An in vitro enzyme assay that detects ADP turnover that is directly proportional to AMPK activity. This uses naive AMPK that is activated during the assay with MK-8722. The format is functional. The conditions noted are these: 30 µM.

For test [4], the target named is Sialic acid-binding Ig-like lectin 9 (Homo sapiens) (UniProt Q9Y336). Briefly: Hs-Siglec9 ALPHAscreen SOP 20170721. The conditions noted are these: 10 µM. (In Alpha technology, singlet oxygen from a donor bead excites a nearby acceptor bead.)
Sequence of Sialic acid-binding Ig-like lectin 9 (Homo sapiens) (Q9Y336 whole entry): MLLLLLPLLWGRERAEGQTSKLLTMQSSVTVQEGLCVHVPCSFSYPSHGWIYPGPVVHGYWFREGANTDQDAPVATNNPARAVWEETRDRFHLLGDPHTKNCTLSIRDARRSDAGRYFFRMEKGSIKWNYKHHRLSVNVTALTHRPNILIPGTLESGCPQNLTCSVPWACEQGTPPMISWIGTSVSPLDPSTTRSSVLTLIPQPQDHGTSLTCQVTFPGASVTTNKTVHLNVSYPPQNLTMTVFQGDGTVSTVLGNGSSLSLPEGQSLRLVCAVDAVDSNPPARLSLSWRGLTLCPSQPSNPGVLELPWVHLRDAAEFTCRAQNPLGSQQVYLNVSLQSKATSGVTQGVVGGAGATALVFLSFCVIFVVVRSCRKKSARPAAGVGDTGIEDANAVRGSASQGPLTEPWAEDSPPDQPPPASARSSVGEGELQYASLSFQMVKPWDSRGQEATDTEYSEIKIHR
Test [5] deals with Trypanosoma cruzi. The experiment in a line: Trypanosoma cruzi phosphomannomutase and mannose-1-phosphate guanylyltransferase assay. The settings on record: 10 µM. The format is functional.
Test [6] addresses T2, Arginase-2, mitochondrial (Homo sapiens) (UniProt P78540).
T2 sequence (whole entry): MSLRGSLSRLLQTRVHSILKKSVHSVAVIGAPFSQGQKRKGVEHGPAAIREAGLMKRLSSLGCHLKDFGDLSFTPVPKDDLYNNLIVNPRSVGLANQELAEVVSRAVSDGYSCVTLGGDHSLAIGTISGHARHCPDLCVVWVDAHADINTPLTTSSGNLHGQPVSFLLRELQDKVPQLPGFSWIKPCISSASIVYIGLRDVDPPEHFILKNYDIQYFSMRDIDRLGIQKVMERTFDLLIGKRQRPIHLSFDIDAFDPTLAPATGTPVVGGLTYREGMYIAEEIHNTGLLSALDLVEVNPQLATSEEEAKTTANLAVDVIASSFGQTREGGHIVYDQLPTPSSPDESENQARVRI
Briefly: in vitro enzyme assay to detect the production of urea directly proportional to the activity of Arginase II. Note: in the data most compounds retested in dose-response had high values. The settings on record: 33.3 µM. The format is functional.

In test [7] the target is T3, Proteasome subunit beta (Trypanosoma cruzi) (UniProt O96673).
T3 sequence (whole entry): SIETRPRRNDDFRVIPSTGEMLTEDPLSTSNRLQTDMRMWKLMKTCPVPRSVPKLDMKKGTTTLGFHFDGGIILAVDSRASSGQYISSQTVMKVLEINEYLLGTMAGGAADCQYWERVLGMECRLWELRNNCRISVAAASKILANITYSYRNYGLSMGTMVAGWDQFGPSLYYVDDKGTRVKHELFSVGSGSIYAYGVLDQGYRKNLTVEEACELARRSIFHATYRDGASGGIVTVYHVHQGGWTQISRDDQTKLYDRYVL
The experiment in a line: Trypanosoma cruzi proteasome chymotrypsin-like activity (TcProtChymo) assay. Note: in the data most compounds retested in dose-response had high values. Type of test: functional. The conditions noted are these: 9.37 µM.

The species entered for test [8] is Homo sapiens. Briefly: To identify inhibition of the IFN signalling (Jak-Stat) pathway via expression of an eGFP reporter gene under the control of an IFN-stimulated response element (ISRE) containing MxA promoter. The format is functional. The settings on record: 30 µM.
Test [9] concerns the target T4, Tyrosyl-tRNA synthetase, putative (Trypanosoma cruzi (strain CL Brener)) (UniProt Q4DSP6).
T4 sequence (whole entry): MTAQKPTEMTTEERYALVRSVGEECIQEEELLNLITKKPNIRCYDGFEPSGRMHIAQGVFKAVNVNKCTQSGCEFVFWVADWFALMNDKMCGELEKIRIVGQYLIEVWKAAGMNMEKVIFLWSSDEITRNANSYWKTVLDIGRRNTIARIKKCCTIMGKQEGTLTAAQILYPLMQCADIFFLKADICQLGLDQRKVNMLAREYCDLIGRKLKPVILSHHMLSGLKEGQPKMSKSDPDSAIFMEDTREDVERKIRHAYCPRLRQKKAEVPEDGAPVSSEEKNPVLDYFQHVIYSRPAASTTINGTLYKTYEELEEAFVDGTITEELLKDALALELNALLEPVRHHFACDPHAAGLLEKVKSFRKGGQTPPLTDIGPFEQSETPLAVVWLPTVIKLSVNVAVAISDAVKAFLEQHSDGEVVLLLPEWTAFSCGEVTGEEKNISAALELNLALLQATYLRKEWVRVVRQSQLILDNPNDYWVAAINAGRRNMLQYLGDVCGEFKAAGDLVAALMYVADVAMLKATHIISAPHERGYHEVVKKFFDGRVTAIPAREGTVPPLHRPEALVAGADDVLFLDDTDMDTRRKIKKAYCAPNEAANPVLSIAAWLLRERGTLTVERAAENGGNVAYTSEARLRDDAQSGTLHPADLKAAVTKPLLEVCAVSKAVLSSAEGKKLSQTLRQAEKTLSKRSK
Briefly: Trypanosoma cruzi tyrosyl tRNA synthetase (TcYRS) _High Tyrosine SOP. Note: in the data most compounds retested in dose-response had high values. The conditions noted are these: 30 µM. The format is functional.

Test [10] has as its target T4, Tyrosyl-tRNA synthetase, putative (Trypanosoma cruzi (strain CL Brener)). The experiment in a line: Trypanosoma cruzi tyrosyl tRNA synthetase (TcYRS) SOP. Type of test: functional. The settings on record: 30 µM.
For test [11], the target named is Chromo domain-containing protein 1 (Saccharomyces cerevisiae (strain ATCC 204508 / S288c) (Baker's yeast)) (UniProt P32657). The experiment in a line: ScCHD-1 Enzyme Inhibition Assay. Note: in the data most compounds retested in dose-response had high values. Type of test: functional. The conditions noted are these: 30 µM.
Sequence of Chromo domain-containing protein 1 (Saccharomyces cerevisiae (strain ATCC 204508 / S288c) (Baker's yeast)) (P32657 whole entry, the tested form may be a part): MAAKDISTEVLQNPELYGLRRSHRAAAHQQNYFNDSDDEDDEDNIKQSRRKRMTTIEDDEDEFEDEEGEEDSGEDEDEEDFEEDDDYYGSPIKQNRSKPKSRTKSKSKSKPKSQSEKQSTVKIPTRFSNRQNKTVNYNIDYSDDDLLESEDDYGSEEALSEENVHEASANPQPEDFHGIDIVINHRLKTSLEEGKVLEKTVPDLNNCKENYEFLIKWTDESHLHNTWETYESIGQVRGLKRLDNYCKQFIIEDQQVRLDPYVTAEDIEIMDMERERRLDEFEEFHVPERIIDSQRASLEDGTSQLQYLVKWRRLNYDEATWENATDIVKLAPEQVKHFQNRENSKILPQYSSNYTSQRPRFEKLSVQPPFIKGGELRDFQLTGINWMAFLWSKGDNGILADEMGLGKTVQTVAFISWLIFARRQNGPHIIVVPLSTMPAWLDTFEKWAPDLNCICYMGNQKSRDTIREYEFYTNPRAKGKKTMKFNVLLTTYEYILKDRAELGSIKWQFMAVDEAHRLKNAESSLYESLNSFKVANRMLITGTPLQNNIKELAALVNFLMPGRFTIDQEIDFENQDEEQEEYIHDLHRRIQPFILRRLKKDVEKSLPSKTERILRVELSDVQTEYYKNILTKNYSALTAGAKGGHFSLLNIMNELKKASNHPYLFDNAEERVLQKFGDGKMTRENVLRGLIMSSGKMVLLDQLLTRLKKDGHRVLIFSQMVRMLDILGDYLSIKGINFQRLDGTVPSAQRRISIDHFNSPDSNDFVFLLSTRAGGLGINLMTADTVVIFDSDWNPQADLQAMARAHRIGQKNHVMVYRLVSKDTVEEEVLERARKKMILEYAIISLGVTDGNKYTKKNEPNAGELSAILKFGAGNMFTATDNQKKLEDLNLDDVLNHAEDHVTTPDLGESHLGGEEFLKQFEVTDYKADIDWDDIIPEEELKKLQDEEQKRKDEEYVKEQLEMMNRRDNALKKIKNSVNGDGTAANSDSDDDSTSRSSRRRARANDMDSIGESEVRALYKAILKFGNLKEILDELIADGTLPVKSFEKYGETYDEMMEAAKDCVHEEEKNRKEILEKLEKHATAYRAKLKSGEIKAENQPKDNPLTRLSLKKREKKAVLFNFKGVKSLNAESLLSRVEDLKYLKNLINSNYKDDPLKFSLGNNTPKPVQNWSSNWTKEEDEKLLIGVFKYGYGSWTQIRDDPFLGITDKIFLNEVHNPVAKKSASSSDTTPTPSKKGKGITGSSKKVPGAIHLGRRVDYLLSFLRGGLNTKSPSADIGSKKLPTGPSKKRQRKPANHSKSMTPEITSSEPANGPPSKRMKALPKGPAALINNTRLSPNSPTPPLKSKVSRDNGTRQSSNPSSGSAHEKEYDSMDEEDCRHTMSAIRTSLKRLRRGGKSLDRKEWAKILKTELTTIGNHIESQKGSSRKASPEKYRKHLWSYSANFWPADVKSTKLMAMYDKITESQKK

For some of these results: Measured potencies and affinities stand elsewhere.

As for `CN(C)C(=O)N1CCn2nc(CNC(=O)CCC(F)(F)F)cc2C1`, the Percent Effect was 0.369% in [1]; 6.94% in test [2]; -0.273% in [3]; 2.6% in test [4]; 4.18% in [5]; 13.7% in test [6]. Also, the Percent Effect was 10.3% in test [7]; 15% in [8]; 6.32% in test [9]; 15.4% in [10]; -4.37% in test [11].
As to `CCn1nnc2c1C(COC)CN(Cc1cccs1)C2` (stereo unspecified), the Percent Effect in [1] is -2.49%; in test [2] it was 5.41%; in test [3], 4.39%; in [4], 6.4%; in test [5], 4.69%; in test [6] it was 1.67%. Further, the Percent Effect was 12.3% in test [7]; -4.92% in test [8]; 4.95% in test [9]; 8.54% in test [10]; -4.09% in test [11].
As for `Cc1noc(C)c1CCC(=O)NC(C)c1nnc2n1CCC2` (stereo unspecified), the Percent Effect is -2.15% in test [1]; 16.2% in [2]; 5.84% in test [3]; 17.7% in test [4]; 6.35% in test [5]; 5.71% in test [6]. The Percent Effect in [7] was 5.24%; in test [8], 3.14%; in [9], 2.15%; in [10] it was 13.6%; in test [11] it was -4.65%.
In the case of `COc1ccc(COCC(O)CNC(=O)c2cnc(C)cn2)cc1` (stereo unspecified), the Percent Effect in test [1] is -3.92%; in [2], -8.86%; in [3] it was 0.227%; in test [4], 0.611%; in test [5] it was 0.308%; in [6], -1.94%. For the same compound, the Percent Effect in test [7] is 10.1%; in test [8] it was 7.75%; in test [9], 4.17%; in test [10], 10.1%; in test [11] it was -25.8%.
As for `Cc1nc(C)n(CC2CN(Cc3cccc4c3OCCO4)CCO2)n1` (stereo unspecified), the Percent Effect was -6.14% in [1]; 18.4% in test [2]; -1.72% in [3]; 0.869% in test [4]; 3.46% in test [5]; 1.08% in [6]. Further, the Percent Effect in test [7] is 1.78%; in test [8], 2.86%; in test [9], 11.3%; in test [10], 28.4%; in [11] it was -8.32%.
With `CC(=O)c1ccccc1C(=O)NCC1(CO)CC1`, the Percent Effect was -0.313% in [1]; 10.8% in test [2]; -5.63% in test [3]; 7.79% in [4]; 1.16% in test [5]; -4.29% in test [6]. Besides, the Percent Effect in test [7] is 3.79%; in test [8], 21.2%; in test [9], 4.76%; in test [10], -4.88%; in test [11], -0.424%.
On to `CCc1nnc2n1CCN(C(=O)c1cc3cc(F)ccc3[nH]1)C2`, for which the Percent Effect in test [1] is -3.51%; in [2] it was 0%; in [3] it was 21%; in test [4], 11.1%; in [5] it was 4.68%; in test [6] it was -1.78%. Besides, the Percent Effect in [7] is 2.37%; in test [8] it was -24.4%; in test [9], 7.77%; in [10] it was 24.4%; in test [11] it was -11.3%.
For the compound `COCCC(=O)N1CC2(CCN(Cc3ccoc3)C2)C1`, the Percent Effect in test [1] was -1.14%; in test [2], 13.3%; in [3], 3.09%; in [4], -10.1%; in [5], -6.69%; in test [6], 5.36%. For the same compound, the Percent Effect in [7] was 17.7%; in test [8], 9.94%; in test [9], 4.25%; in [10], 1.28%; in test [11], -1.88%.
As for `CO[C@H]1CCN(C(=O)Cc2ccccn2)[C@H]1Cc1ccncc1`, the Percent Effect was -0.476% in test [1]; 16% in test [2]; 1.42% in test [3]; -1.93% in test [4]; -4.53% in test [5]; -2.56% in [6]. Also, the Percent Effect is 8.02% in test [7]; 7.43% in test [8]; 3.19% in test [9]; 11.5% in test [10]; -2.72% in test [11].
`OCC1CCCN1c1cc(N2CCC(OC3CCCC3)CC2)ncn1` (stereo unspecified): the Percent Effect in [1] was -0.479%; in [2] it was 23.4%; in test [3] it was -10.1%; in test [4], -5.43%; in test [5], 3.04%; in test [6] it was 2.32%. In addition, the Percent Effect in test [7] was 15.8%; in test [8], -7.13%; in [9], 7.62%; in test [10] it was 23.5%; in [11], -22.6%.
As for `CC(C)c1cccc(CSc2nnc(CN3CCCC3=O)o2)n1`, the Percent Effect in test [1] was 2.49%; in [2], -2.67%; in [3], -1.77%; in [4] it was -1.76%; in [5] it was -0.0974%; in test [6], 5.21%. Also, the Percent Effect in test [7] is -0.174%; in [8], -2.67%; in test [9], 1.64%; in test [10] it was 1.24%; in [11], 0.138%.
